We go through 39 compounds from PubChem BioAssay (Tox21).

Each structure is given as a SMILES string. Inconclusive results are not listed. Where a structure was tested more than once in an assay, its records may differ in their call. Active and inactive are the calls of the source. Calls follow the shape of the full dose curve.
% is scaled to controls: 0 for no effect and ±100 for the full control effect; potency is read from the fitted curve at half-maximal effect.

This assay in a line: qHTS assay for small molecules that induce genotoxicity in human embryonic kidney cells expressing luciferase-tagged ATAD5 - cell viability (AID 651634). Also: nearly all actives have a fitted effect of over 25% in size. As to conditions: HEK293T ATAD5-luc cells viability, CellTiter-Fluor, 15.5 h; series mostly up to 83.3 µM; activity, negative = cytotoxicity: at the top concentration. The source says:
National Center for Advancing Translational Sciences [NCATS]
NIH Chemical Genomics Center [NCGC]
U.S. Environmental Protection Agency [EPA]
National Institutes of Environmental Health Sciences [NIEHS]
National Toxicology Program [NTP]
U.S. Food and Drug Administration [FDA]
Enhanced Level of Genome Instability Gene 1 (ELG1; human ATAD5) protein levels increase in response to various types of DNA damage. Using a luciferase reporter-gene tagged with ElG1, a cell-based assay [developed by Kyungjae Myung, NHGRI, NIH] was used to measure the induction of ATAD5 in human embryonic kidney cells (HEK293T). So, increase in luciferase activity can be used to identify the compounds that cause genetic stress. In addition to genotoxicity, these cells were also used to test for cytotoxicity by measuring the protease activity within live cells.
Tox21 Assay Protocol Summary:
For cytotoxicity screening, 2,000 cells in 5 uL/well were dispensed into white, solid-bottom 1536-well plates using a Multidrop Combi (Thermo Scientific) dispenser. Following transfer of 23 nL compound or DMSO vehicle by a pin tool, the plates were incubated 15.5 hr at 37C and 5% CO2. 1 ul CellTiter-Fluor reagent (Promega, Madison, WI) was then added to each plate and following 30 min incubation at 37C, fluorescence intensity was quantified on a ViewLux CCD-based plate reader.
On the technique in general: In qHTS, concentration-response curves come from the screen itself.
Regarding `CCOCCn1c(N2CCCN(C)CC2)nc2ccccc21`, the “activity, negative = cytotoxicity” value was 23.6% (inactive). Still for that read-out and setting: then `CCCc1ccc(OC)cc1`, with 5.69% [at 95.3 µM] (inactive). With `c1ccc(CN(Cc2ccccc2)Cc2ccccc2)cc1`, the “activity, negative = cytotoxicity” value is 17.9% (inactive). Still for that read-out and setting: then `CCC(C)CCCC(C)(C)O` (stereo not given), with 12.7% (inactive).

Consider `Nc1ccc(F)cc1F`, for which the “activity, negative = cytotoxicity” value was 13.5% [at 95.3 µM] (inactive). Still for that read-out and setting: then `CC(C(=O)O)c1ccc2c(c1)Cc1cccnc1O2` (stereo not given), with 15.5% (inactive).

As for `O=C(O)c1ccc2cc(O)ccc2c1`, the “activity, negative = cytotoxicity” value was 7.13% (inactive). `O=C(O)c1ccncc1`: the “activity, negative = cytotoxicity” value is 7.35% [at 95.3 µM] (inactive).

`Clc1nc2ccccc2nc1Cl`: the “activity, negative = cytotoxicity” value was -7.36% [at 95.3 µM] (inactive).

On to `CC(C)=CCC/C(C)=C/C=N/O`, for which the “activity, negative = cytotoxicity” value is 11.7% (inactive). On the same count and under the same terms, with `CCOc1ccc(NC(C)=O)cc1N` the figure was 10.8% [at 95.3 µM] (inactive); with `C=Cc1ccc(C=C)cc1`, 15% [at 95.3 µM] (inactive). On to `O=C(OC1C[C@H]2CC[C@@H](C1)[N+]21CCCC1)C(O)(c1ccccc1)c1ccccc1` (stereo not given in full), for which the “activity, negative = cytotoxicity” value is 13.5% (inactive). On the same count and under the same terms, with `OCC(O)c1ccccc1` (stereo not given) the figure was 6.68% (inactive); with `CC(C)Oc1ccccc1O`, 14.3% (inactive); with `O=C(O)c1cccc(C(=O)O)c1C(=O)O`, 15.6% [at 95.3 µM] (inactive). Same read-out and setting: then `N#CCCCC(C#N)CCC#N` (stereo not given), with 9.01% (inactive); and `COc1ccc(/C=C/c2cc(OC)cc(=O)o2)cc1`, with 9.36% (inactive). Still for that read-out and setting: then `CCCCCCCCCCCC(=O)OCC`, with 7.96% (inactive); and `CC(=O)c1cccnc1`, with 14.6% (inactive); and `OCCc1ccncc1`, with 13.1% (inactive). Take `Cc1ccc(NC=O)c(C)c1`: the “activity, negative = cytotoxicity” value was 14.9% (inactive). For the compound `O=C(Cl)c1cc(Cl)cc(Cl)c1`, the “activity, negative = cytotoxicity” value was 28.2% [at 95.3 µM] (inactive). Consider `S=c1[nH][nH]c(=S)s1`, for which the “activity, negative = cytotoxicity” value was 6.23% (inactive). Consider `CC/C=C\CCO`, for which the “activity, negative = cytotoxicity” value was 21.3% (inactive). Still for that read-out and setting: with `c1ccc(CCNc2nc(-c3ccccc3)cs2)cc1` the figure was 15.4% (inactive); with `CCCCCCCCCCCCSC#N`, 9.43% (inactive). For the compound `CC1=CC(=C(c2ccc(N)cc2)c2ccc(N)cc2)C=CC1=N`, the Potency is 11.9 µM (active) and the activity, negative = cytotoxicity was -19.8% [at 8.08 µM] (inactive). With `C=CCCC`, the “activity, negative = cytotoxicity” value is 27.9% [at 95.3 µM] (inactive). On the same count and under the same terms, then `Sc1nc(S)nc(S)n1`, with 12.3% (inactive); and `C=CC(O)CCCCC` (stereo not given), with 17.8% (inactive); and `C=C[Si]1(C)O[Si](C)(C=C)O[Si](C)(C=C)O[Si](C)(C=C)O1` (stereo not given), with 10.9% (inactive). Regarding `CCn1nc(Cc2ccccc2)cc1C1CCN(C[C@H]2C[C@H](N(C)[C@@H](C(=O)O)C(C)C)C[C@@H]2c2cccc(F)c2)CC1`, the “activity, negative = cytotoxicity” value was -11.2% (inactive). As for `CC1(C)C(=O)NC(=O)N1CO`, the “activity, negative = cytotoxicity” value was 13% (inactive). In the case of `O=[N+]([O-])c1ccccc1CCO`, the “activity, negative = cytotoxicity” value is 17.4% [at 95.3 µM] (inactive). Consider `CC(=O)c1ccc(Cl)c(Cl)c1Cl`, for which the “activity, negative = cytotoxicity” value is 11.1% (inactive). On the same count and under the same terms, with `Cc1c(-c2cccnc2)c2ccccc2n1CCCCC(=O)O` the figure was -3.38% (inactive); with `Cc1ccc(S(=O)(=O)NC(=O)NC2CCCC2)cc1`, 7.65% (inactive). On the same count and under the same terms, with `Clc1cccc(C(c2ccc3nc[nH]c3c2)n2ccnc2)c1` (stereo not given) the figure was -16.5% (inactive).
